The results in this text go back to PubChem BioAssay AID1259313 (Sanford-Burnham Center for Chemical Genomics, 2017).

The whole screen tested about 340,000 compounds, of which about 8,500 (2.5%) were called active. The sample holds actives, similar compounds and a random draw of the others, so the mix is not that of the screen.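 How the source made its calls: active means melting temperature shift of at least 10% of the positive control shift, at one fixed dose; inactive means the rest.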

This assay relates to Glutamate receptor ionotropic, NMDA 3A (GRIN3A) ligand-binding domain. As to the kind of experiment: NR3A LBD thermal stabilization by compounds – biophysical, differential scanning fluorimetry, uHTS, primary screen (AID 1259313). Particulars: at 25 µM, active compounds read high, 0% = protein alone, 100% = glycine-bound protein.
As to `O=C(O)CSc1ccc(S(=O)(=O)N2CCCC2)cn1`, the Tm shift relative to glycine control is 0.42% (inactive).

Consider `O=[N+]([O-])c1ccc(C=NN=Cc2ccc([N+](=O)[O-])cc2)cc1`, for which the Tm shift relative to glycine control is 12.6% (active).

Turning to `CCOCCCNC(=O)Cc1cc(=O)[nH]c(=O)[nH]1`, the Tm shift relative to glycine control is -1.66% (inactive).

As for `Cc1cc(C)cc(NC(=O)CSc2ccccc2)c1`, the Tm shift relative to glycine control was 0.84% (inactive).

As for `O=C(C(=O)N1CCc2ccccc2C1)c1c[nH]c2ccccc12`, the Tm shift relative to glycine control was 1.51% (inactive).

With `COc1ccc(/C=N/NC(=O)c2ccncc2)cc1CN1CCCc2ccccc21`, the Tm shift relative to glycine control was -8.86% (inactive).

Take `CCOc1ccc(NC(=O)c2ccc(CSc3nnnn3C)cc2)cc1`: the Tm shift relative to glycine control is 26.8% (active).

`CCCC(C)n1[nH]c(=O)c2c(C)cc(C)nc21` (configuration not stated): the Tm shift relative to glycine control was -2.91% (inactive).

As for `O=C(NCCCn1ccnc1)c1cc(-c2ccccc2)on1`, the Tm shift relative to glycine control is 1.42% (inactive).

Turning to `CSc1nsc(SCC(=O)Nc2cc(C(=O)O)ccc2C)n1`, the Tm shift relative to glycine control is 1.25% (inactive).

For `C=C(C)Cn1c(C)cc(C)c(S(=O)(=O)c2ccccc2C)c1=O`, the Tm shift relative to glycine control is 2.34% (inactive).

On to `O=C(Nc1ccc(-c2nnc(-c3ccccc3)o2)cc1)c1ccc(Br)o1`, for which the Tm shift relative to glycine control was 35.9% (active).

On to `CC(C)Oc1ccc(/C=N/NC(=O)c2nnn(-c3nonc3N)c2CN(C)C2CCCCC2)cc1`, for which the Tm shift relative to glycine control was 2.01% (inactive).

As for `OCCNc1nc2ccccc2n1-c1ncnc2sc3c(c12)CCC3`, the Tm shift relative to glycine control is 19.1% (active).

As for `Oc1ccc(Br)cc1/C=N/Nc1ccccn1`, the Tm shift relative to glycine control is -22% (inactive).

As to `CN(C)S(=O)(=O)Oc1ccccc1C(=O)Nc1ccccc1Cl`, the Tm shift relative to glycine control was -0.92% (inactive).

For the molecule `O=C(CN1C(=O)CC(c2ccccc2)S(=O)(=O)c2ccccc21)NC1CCCC1` (configuration not stated), the Tm shift relative to glycine control was -2.04% (inactive).

Regarding `O=C(COC(=O)C1CC2CCCC(C1)C2=O)NC(=O)c1ccccc1` (configuration not stated), the Tm shift relative to glycine control was -1.22% (inactive).

In the case of `CCOc1ccc(-c2cc(C(=O)N/N=C/c3ccc(O)cc3)c3ccccc3n2)cc1`, the Tm shift relative to glycine control is 3.69% (inactive).

With `CC(OC(=O)c1cc2ccccc2[nH]1)C(=O)N(C)c1ccccc1` (configuration not stated), the Tm shift relative to glycine control is -1.09% (inactive).

In the case of `Oc1[nH]c2ccccc2c1N=Nc1c(F)c(F)c(F)c(F)c1F`, the Tm shift relative to glycine control was 9.33% (inactive).

For `O=C(CSc1nnc(COc2ccc(Cl)cc2)n1Cc1ccco1)N1CCNC1=O`, the Tm shift relative to glycine control was 14.1% (active).

As for `O=C(COC(=O)Cn1cnc2ccccc21)Nc1cccc2c1C(=O)c1ccccc1C2=O`, the Tm shift relative to glycine control is -5.74% (inactive).

Consider `CCOc1ccccc1N1CCN(C(=S)Nc2ccc(S(N)(=O)=O)cc2)CC1`, for which the Tm shift relative to glycine control was 31.7% (active).

For the molecule `O=C(COc1ccc(/C=N/NC(=O)c2ccc(O)cc2)cc1)Nc1ccc([N+](=O)[O-])cc1`, the Tm shift relative to glycine control was 7.26% (inactive).

Take `CC(C)(C)C1CCC(=NNC(=O)c2cc(-c3ccccc3)n[nH]2)CC1` (configuration not stated): the Tm shift relative to glycine control is -5.15% (inactive).

As to `COc1ccc(C(C(=O)NCC2CCCO2)N(C(=O)Cn2nnc3ccccc32)c2ccc(NC(C)=O)cc2)cc1OC` (configuration not stated), the Tm shift relative to glycine control was 1.93% (inactive).

With `CCc1cc2c(SCC(=O)Nc3ncc(Cl)c(C)c3Cl)ncnc2s1`, the Tm shift relative to glycine control is -1.41% (inactive).

Consider `Oc1ccc(-c2nnc(Nc3ccccc3)c3ccccc23)cc1`, for which the Tm shift relative to glycine control is -0.38% (inactive).

`COCCN(CCOC)S(=O)(=O)NC[C@H]1O[C@@H](n2cnc3c(N)ncnc32)[C@H](O)[C@@H]1O`: the Tm shift relative to glycine control was -2.01% (inactive).

For `C/C(N)=C(/C#N)C(=O)COC(=O)CNS(=O)(=O)c1ccc(C)cc1`, the Tm shift relative to glycine control was -0.65% (inactive).

Consider `CCOc1ccc(NC(=O)CCS(=O)(=O)c2ccc3c(c2)CCCN3C(=O)CC)cc1`, for which the Tm shift relative to glycine control is -2.2% (inactive).

With `C=C(C)COc1ccc(-c2ncncc2-c2ccc(OC)cc2)c(O)c1`, the Tm shift relative to glycine control was -1.75% (inactive).

`Cc1cc(Cl)ccc1N1C(=O)CC(SCCC(=O)O)C1=O` (configuration not stated): the Tm shift relative to glycine control was 2.57% (inactive).

As to `COc1ccc(C)cc1S(=O)(=O)Nc1cccc(Cl)c1Cl`, the Tm shift relative to glycine control is -5.61% (inactive).

With `O=C(NCCc1c[nH]c2ccccc12)c1cccc(Br)c1`, the Tm shift relative to glycine control was 31.4% (active).

With `Cc1ccc(Nc2nc(-c3ccc(O)cc3O)cs2)nc1`, the Tm shift relative to glycine control is 27.4% (active).

`Cc1cccc(NC(=O)CCN2CC(C)CC(C)C2)c1` (configuration not stated): the Tm shift relative to glycine control is -0.71% (inactive).

`Cc1cc(Cl)c2oc(C(=O)NC(C)c3ccncn3)c(C)c2c1` (configuration not stated): the Tm shift relative to glycine control was -2.04% (inactive).

`CC(=O)NCCC(=O)Nc1cc(S(=O)(=O)N2CCCCC2)ccc1Oc1cccc(C)c1`: the Tm shift relative to glycine control is 1.88% (inactive).

On to `CCCOC(=O)c1ccc(N2C(=O)c3ccccc3C2=O)cc1`, for which the Tm shift relative to glycine control is -1.6% (inactive).

Regarding `CS(=O)(=O)N(Cc1ccccc1)c1ccc(C(=O)NN=C2CCCCCC2)cc1`, the Tm shift relative to glycine control is 0.85% (inactive).

As to `COc1ccc(C2OCC3(CO2)SC(=O)NC3=O)cc1OC` (configuration not stated), the Tm shift relative to glycine control was -1.38% (inactive).

For the molecule `COCCNC(=O)c1onc(CSc2cccc(C)c2)c1C(=O)O`, the Tm shift relative to glycine control was 18.5% (active).

Take `O=C(COC(=O)c1cc(=O)[nH]c2ccccc12)NCc1cccc(Cl)c1`: the Tm shift relative to glycine control was -0.85% (inactive).

On to `O=C(CN1CCN(c2ccc(F)cc2)CC1)Nc1cccc(C(F)(F)F)c1`, for which the Tm shift relative to glycine control is -4.33% (inactive).

With `CCOc1ccc(NC(=O)c2ccc(NC(=O)COC(=O)c3ccc(NC(=O)CC#N)cc3)cc2)cc1`, the Tm shift relative to glycine control was 9.12% (inactive).
